Among the data in PubChem BioAssay AID1347165 (National Center for Advancing Translational Sciences (NCATS), 2019) are Potency values, retold here.

About 5,700 (2.6%) of roughly 220,000 compounds were called active. Where a call stands in place of a potency, no number is given. About 18% were inconclusive and are not listed. The call rests on the fitted dose curve; in most records, active means well fitted inhibition curve with a large enough effect; inconclusive means small, poorly fitted or top-dose-only effect; inactive means no such curve, though single readings can be large or run the other way. Many of the other results were omitted from the sample, so actives are more common in it than they were.
Potency means the concentration at half of the fitted maximal effect.

The target of this assay is Lysine-specific demethylase 5B (Homo sapiens) (UniProt Q9UGL1). Kind of assay: Primary screen for KDM5B Histone Demethylases FDH-coupled qHTS. Further: nearly all actives have a fitted effect of over 70% in size. The note with it: FDH-coupled NADH fluorescence (FDH is formaldehyde dehydrogenase); series mostly up to 57.7 µM. The source says: Assay Submitter (PI): Qin Yan, Ph.D. (Yale University) and Xiaodong Cheng, Ph.D. (MD Anderson) This project was funded as part of the NCI NEXT Program and Chemical Biology Consortium (CBC) The histone demethylases, KDM5A and KDM5B catalyze the demethylation of lysine 4 on histone H3 (H3K4me3/2). They are overexpressed in a variety of cancers and have been implicated in cancer cell growth, metastasis, drug resistance, and tumor growth. KDM5A is amplified and overexpressed in breast and gastric cancer; and is translocated in leukemia. While KDM5B is highly expressed in human mammary tumors and breast cancer cell lines, but not in normal adult breast tissue. Moreover, knockdown of KDM5B leads to upregulation of tumor suppressor genes, including BRCA1. The goal of this project is to employ qHTS to identify selective small molecule inhibitors of KDM5A/B demethylase activity to better understand the role of KDM5 in cancer and to develop novel therapies. We employed an FDH-coupled assay previously reported by Sakurai et al. to monitor in vitro KDM5 demethylase activity. Compounds showing dose response inhibition are re-acquired, validated, and tested for non-specific interference with the formaldehyde dehydrogenase (FDH) counterscreen. True inhibitors are validated using an AlphaLisa secondary screen, which employs an H3K4(me2-1)-specific antibody to monitor demethylation of a biotin-tagged H3K4(me3) peptide substrate. Inhibitors are profiled against KDM4A and KDM6A AlphaLisa counterscreens to determine level of demethylase specificity; and against the TruHits counterscreen to eliminate non-specific inhibitory activity on the AlphaLISA detection method. Selective inhibitors identified from the primary and secondary screening are tested in cells using immunofluorescence to monitor global H3K4 tri-methylation as a measure of KDM5A/B inhibition. Early Translation Branch (ETB) National Center for Advancing Translational Sciences (NCATS), Rockville, MD National Institute of Health (NIH), Bethesda, Maryland [1] Sakurai, M et al. A miniaturized screen for inhibitors of Jumonji histone demethylases. Mol Biosyst. 2010 Feb;6(2):357-64. doi: 10.1039/b912993f. Epub 2009 Oct 8.
Chain of Lysine-specific demethylase 5B (Homo sapiens) (Q9UGL1 whole entry, looked up): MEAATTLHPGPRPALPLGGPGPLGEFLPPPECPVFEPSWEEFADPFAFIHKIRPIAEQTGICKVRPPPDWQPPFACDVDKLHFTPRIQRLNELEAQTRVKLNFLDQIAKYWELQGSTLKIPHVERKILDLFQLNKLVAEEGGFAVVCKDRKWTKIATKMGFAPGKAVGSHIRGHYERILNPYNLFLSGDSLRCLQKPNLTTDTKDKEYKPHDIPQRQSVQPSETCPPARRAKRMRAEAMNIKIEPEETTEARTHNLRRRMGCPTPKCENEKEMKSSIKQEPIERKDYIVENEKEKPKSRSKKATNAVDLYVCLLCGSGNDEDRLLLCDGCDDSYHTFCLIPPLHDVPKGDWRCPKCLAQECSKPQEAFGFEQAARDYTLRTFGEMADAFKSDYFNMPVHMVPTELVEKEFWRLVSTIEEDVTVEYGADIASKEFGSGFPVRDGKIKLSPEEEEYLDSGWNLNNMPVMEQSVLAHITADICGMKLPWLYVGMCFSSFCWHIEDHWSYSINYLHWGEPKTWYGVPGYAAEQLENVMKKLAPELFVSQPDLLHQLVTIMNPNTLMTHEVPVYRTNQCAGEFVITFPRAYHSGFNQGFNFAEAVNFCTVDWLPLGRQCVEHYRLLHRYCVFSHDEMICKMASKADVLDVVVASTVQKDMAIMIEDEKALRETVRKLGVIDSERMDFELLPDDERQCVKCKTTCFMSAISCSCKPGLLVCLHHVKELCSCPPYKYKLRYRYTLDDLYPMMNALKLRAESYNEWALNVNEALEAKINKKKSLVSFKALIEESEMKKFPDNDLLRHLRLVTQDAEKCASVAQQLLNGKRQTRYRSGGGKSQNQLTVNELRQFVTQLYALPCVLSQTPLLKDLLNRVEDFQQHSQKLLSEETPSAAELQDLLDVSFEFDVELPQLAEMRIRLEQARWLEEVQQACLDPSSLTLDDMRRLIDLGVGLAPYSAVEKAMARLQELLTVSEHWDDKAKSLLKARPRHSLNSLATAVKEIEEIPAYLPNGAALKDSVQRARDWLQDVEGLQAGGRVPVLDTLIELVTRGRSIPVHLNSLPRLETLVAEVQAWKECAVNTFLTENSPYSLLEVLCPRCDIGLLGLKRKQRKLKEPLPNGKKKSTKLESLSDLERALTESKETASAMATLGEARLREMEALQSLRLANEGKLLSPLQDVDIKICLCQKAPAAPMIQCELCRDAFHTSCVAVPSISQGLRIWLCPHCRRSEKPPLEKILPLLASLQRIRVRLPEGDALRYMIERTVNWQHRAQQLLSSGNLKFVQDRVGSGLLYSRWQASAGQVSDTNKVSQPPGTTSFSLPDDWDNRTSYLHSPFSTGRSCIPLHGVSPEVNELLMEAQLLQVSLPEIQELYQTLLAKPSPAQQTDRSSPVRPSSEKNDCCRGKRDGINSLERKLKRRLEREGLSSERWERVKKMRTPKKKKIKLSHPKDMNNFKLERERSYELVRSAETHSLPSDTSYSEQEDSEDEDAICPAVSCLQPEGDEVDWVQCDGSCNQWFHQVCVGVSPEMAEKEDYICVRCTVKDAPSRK
Materials: 1536-well Black, solid bottom, medium binding assay plate is purchased from Greiner Bio-one. The enzymes (KDM5B) and substrate (H3K4me3/2) are provided by the principal investigators. The buffer for this assay is composed of 50mM HEPES at pH 7.5 with 0.01% Tween-20. FDH coupled Demethylase qHTS protocol: Three microliter enzyme mix (buffer + 200nM KDM5BDeltaAP final concentration) is dispensed into the assay plate using the BioRAPTR Flying Reagent Dispenser (FRD; […]). Compound (at various final concentration) and control solution is pin transferred to the assay plate using the Kalypsys 1536-pin tool apparatus. The assay plate is incubated for 10 min at room temperature followed by addition of 1uL substrate mix (buffer + 100uM ascorbic acid, 50uM ferrous ammonium sulfate, 12.5uM H3K4Me3, 25uM a-ketoglutarate, 0.25 mM NAD+, 0.25 U/mL formaldehyde dehydrogenase using the FRD yielding a total reaction volume of 4 uL. Initial fluorescence (Read1) is detected using the PerkinElmer ViewLux plate reader equipped with 340 nm excitation and 450 nm emission filters. The final fluorescence (Read2) signal is obtained after 30 min of room temperature incubation. Delta RFU is calculated (Read2 - Read1) and is used to generated dose response curves.
As to `Cc1ccc(C(=O)C(C)Sc2nnc3ccccn23)cc1` (stereo not drawn), the Potency entry is “inactive”.

With `COc1ccc2[nH]c(C(=O)N[C@@H]3CN(S(C)(=O)=O)C[C@H]3CN(C)C)cc2c1`, the Potency is 28.2 µM (active). In the case of `COc1ccc(-n2c3c(cc(-c4ncnn4-c4ccc(C)cc4C)c2=O)C(=O)CC(C)(C)C3)cc1` it was “inactive”; in that of `Nc1cc(OCC(F)(F)F)cc(OCC(F)(F)C(F)F)c1`, “inactive”. `O=S(=O)(NCCc1cn2ccccc2n1)c1cc(Cl)ccc1Cl`: the Potency result was “inactive”. In the case of `O=S(=O)(NCCc1csc2nc(-c3ccccc3)nn12)c1cc(Cl)ccc1Cl`, the Potency result is “inactive”. Regarding `CCN(CC)S(=O)(=O)c1ccc(-c2csc(-c3cccc(OC)c3OC)n2)cc1`, the Potency result was “inactive”.

For the compound `Cc1cccc(C(=O)N2CCC(OC3CCN(Cc4ccccc4)CC3)CC2)c1`, the Potency entry was “inactive”.

For `O=C(Cn1cccc1-c1nc(-c2ccccc2)no1)Nc1ccccc1F`, the Potency entry was “inactive”.

Consider `CCOc1ccc(-c2nc(Cn3nnc(C(=O)NCc4ccc(Cl)cc4)c3N)c(C)o2)cc1OC`, for which the Potency entry is “inactive”. Consider `CC(C)c1ccc(/C=C/C(=O)NCCCN2CCOCC2)cc1`, for which the Potency result is “inactive”. Take `COc1cccc(C(=O)N2CCC(C(NC(=O)c3ccccc3C)C(=O)NCC(C)C)CC2)c1` (stereo not drawn): the Potency result was “inactive”. Take `Cc1ccc2c(Cn3cc(S(=O)(=O)N(C)C)ccc3=O)cc(=O)oc2c1`: the Potency result is “inactive”.

As to `O=C(COC(=O)CCc1c[nH]c2ccccc12)NC1CC1`, the Potency entry was “inactive”. `Cc1ccc(-c2nc(N3CCOCC3)cc3c2CN(Cc2cnn(C)c2)C3=O)cn1`: the Potency is 35.5 µM (active).

Regarding `O=[N+]([O-])c1cc(C(F)(F)F)ccc1NCCc1ccncc1`, the Potency result is “inactive”.

With `COc1ccc(-c2noc([C@@H]3CCCN3C(=O)CCCc3ccccc3)n2)cc1OC`, the Potency entry is “inactive”. Regarding `Cc1cc(C(=O)NCCc2ccc(Cl)cc2)n(-c2ccccc2)n1`, the Potency result is “inactive”. Take `CCS(=O)(=O)N1CC(=O)N(Cc2ccccc2Cl)C(C)(C(=O)NCc2ccccc2OC)C1` (stereo not drawn): the Potency result was “inactive”.

For `Cc1ccccc1C(=O)NCc1nc(-c2ccc(Cl)cc2)no1`, the Potency result is “inactive”. Turning to `COc1ccc(CNC(=O)C2CCCC2)cc1`, the Potency entry was “inactive”. In the case of `O=C(NC1CCCN(c2cc(-c3ccccc3)[nH]n2)C1)c1cccc(Cl)c1` (stereo not drawn), the Potency result was “inactive”. In the case of `COc1ccc2nc(C)c(C(=O)N(C)CC3COc4ccccc4O3)cc2c1` (stereo not drawn) it was “inactive”; in that of `CCc1cccc(-n2c(SCc3nc4ccccc4o3)nnc2N2CCOCC2)c1`, “inactive”.

Consider `Cc1ccc2c(=O)cc(C(=O)N(Cc3ccc(Cl)cc3)C3CCS(=O)(=O)C3)oc2c1C` (stereo not drawn), for which the Potency result is “inactive”.

For `Cn1cccc1CN1CCC2(CC1)CNc1ccccc1[S+](=O)([O-])N2`, the Potency result is “inactive”. `O=C(NC1CC1)C1CCCN(c2nc3ncccc3o2)C1` (stereo not drawn): the Potency is 35.5 µM (active). On to `NC(N)=N/N=C/c1ccc([N+](=O)[O-])cc1`, for which the Potency result was “inactive”. Regarding `Cc1cc(Nc2cccc(Cl)c2)n2nc(Cc3ccccc3)nc2n1`, the Potency result was “inactive”.

For `COCCn1ccc2cc(C(=O)Nc3ccc4c(c3)C(=O)N3CCC[C@H]3C(=O)N4)ccc21`, the Potency entry was “inactive”.

Take `CC(C)CCNC(=O)NC(=O)CSc1nnc(-c2ccccc2)c(-c2ccccc2)n1`: the Potency entry is “inactive”. With `O=[N+]([O-])c1cccc2nc(/C=C/c3ccc(C(F)(F)F)cc3)ccc12`, the Potency entry is “inactive”. The value for `COc1ccc(CN2CCn3c(nn(-c4ccncc4)c3=O)C2)cc1` was “inactive”. With `COc1cccc(-c2cc(C3CCN(C(=O)Nc4ccccc4C)CC3)[nH]n2)c1`, the Potency result is “inactive”. As for `O=C1c2cc(N3CCOCC3)nc(-c3cccnc3)c2CN1C1COC1`, the Potency is 31.6 µM (active).

In the case of `COc1c(CNCc2cccnc2N2CCOCC2)c(C)nn1C`, the Potency result is “inactive”. In the case of `COc1ccc(OC)c(C2C(C#N)=C(N)Oc3cc(O)ccc32)c1` (stereo not drawn) it was “inactive”. With `COc1ccc(-c2cc(N3CCCN(C(=O)c4ccc(OC)cc4C)CC3)n[nH]2)cc1`, the Potency result is “inactive”. For the compound `C/C(=C\c1ccc([N+](=O)[O-])cc1)C(=O)c1ccccc1`, the Potency entry is “inactive”. On to `COc1ccc(OC)c(NC(=O)Cn2ccc3ccc(Cl)cc32)c1`, for which the Potency result was “inactive”. As for `COc1cccc(CC(=O)NC2CCN(c3cc(-c4ccc(F)cc4)[nH]n3)C2)c1` (stereo not drawn), the Potency is 7.94 µM (active). For `COc1ccc2c(c1)C=C(C(=O)NCc1cc(Br)ccc1OC)CO2`, the Potency entry was “inactive”. With `COCC1CN(C(C)=O)CC12CCN(Cc1ccccc1OC)CC2` (stereo not drawn), the Potency entry is “inactive”.

With `O=C(Nc1cccc(F)c1)c1cc2n(n1)CC(c1ccc(Cl)cc1)OC2` (stereo not drawn), the Potency is 22.4 µM (active).

Consider `N#C/C(=C/c1cccnc1)C(=O)NCCc1ccccc1`, for which the Potency entry is “inactive”. For `COc1ccc(OCC2(C)COc3ccc(C(=O)NC4CCOCC4)cc3N2)cc1` (stereo not drawn), the Potency was 25.1 µM (active).

With `Cc1cc(=O)oc2cc(OCC(=O)NCc3cccs3)c(Cl)cc12`, the Potency entry is “inactive”.

For `Cc1ccccc1NC(=O)C(C)Sc1ccc(C(F)(F)F)cn1` (stereo not drawn), the Potency entry is “inactive”. On to `O=C(OCc1cccc(Cl)c1)c1ccc(N2CCOCC2)nc1`, for which the Potency result is “inactive”. Take `CCc1ccc(C2C(C(=O)Nc3ccccc3)=C(C)Nc3c(C(=O)Nc4ccc(F)cc4)cnn32)cc1` (stereo not drawn): the Potency result was “inactive”. In the case of `COc1ccc(-c2ncc3c(n2)OCCN(CC2CC2)C3=O)cc1`, the Potency is 35.5 µM (active). On to `COc1ccc(CC(=O)NC(CCSC)c2nc3ccccc3[nH]2)cc1` (stereo not drawn), for which the Potency result was “inactive”.

In the case of `O=C(CSc1ncc(CO)n1Cc1ccc(F)cc1)NCc1ccc2c(c1)OCO2`, the Potency entry is “inactive”.
